Experimental data reported in publication PMC7862700, “An all-to-all approach to the identification of sequence-specific readers for epigenetic DNA modifications on cytosine”.

Experiments:
Assay in all cases: DAPPL (digital affinity profiling via proximity ligation, sequencing); 10 mM Tris-HCl pH 7.5, 50 mM NaCl, 1 mM DTT, 4% glycerol, room temperature, 30 min; GST-TFs on glutathione beads, 16-mer random dsDNA library, 0.1% formaldehyde crosslink after washing; high values mean tight binding
FLI1 = target: T1, FLI1 (Homo sapiens, UniProt Q01543 1-452); settings: protein: recombinant; tags: N-terminal GST; dsDNA, one strand shown
T1 sequence: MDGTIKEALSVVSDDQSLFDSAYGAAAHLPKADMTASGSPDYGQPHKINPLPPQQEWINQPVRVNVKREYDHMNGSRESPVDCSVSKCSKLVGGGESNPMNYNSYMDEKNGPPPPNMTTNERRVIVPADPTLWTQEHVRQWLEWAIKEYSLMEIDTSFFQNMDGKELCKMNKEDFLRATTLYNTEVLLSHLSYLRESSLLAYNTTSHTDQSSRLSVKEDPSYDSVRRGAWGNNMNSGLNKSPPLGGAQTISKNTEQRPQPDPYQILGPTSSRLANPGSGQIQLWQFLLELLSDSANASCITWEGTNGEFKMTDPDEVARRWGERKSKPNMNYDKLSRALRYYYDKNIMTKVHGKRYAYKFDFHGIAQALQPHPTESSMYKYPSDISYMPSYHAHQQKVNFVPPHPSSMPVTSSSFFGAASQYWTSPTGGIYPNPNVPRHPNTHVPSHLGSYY
Outline: (§1)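 Sequencing on an Illumina NextSeq500 followed washing, crosslinking with 0.1% formaldehyde, proximity ligation (BsaI/T4 ligase, 1 h, 37 °C) and PCR amplification of pools that had been incubated for 30 min at room temperature with 200 nmole of a random double-stranded 16-mer DNA library in Tris/NaCl/DTT/glycerol buffer. Each pool held DNA-barcoded human transcription factors, expressed in yeast as GST fusions and captured on glutathione beads, plus a tag-only sample. Binding signal is a hexamer's read frequency for a factor divided by its frequency in the tag-only sample.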

ELK1 = target: T2, ELK1 (Homo sapiens, UniProt P19419 1-428); settings: protein: recombinant; tags: N-terminal GST; dsDNA, one strand shown
T2 sequence: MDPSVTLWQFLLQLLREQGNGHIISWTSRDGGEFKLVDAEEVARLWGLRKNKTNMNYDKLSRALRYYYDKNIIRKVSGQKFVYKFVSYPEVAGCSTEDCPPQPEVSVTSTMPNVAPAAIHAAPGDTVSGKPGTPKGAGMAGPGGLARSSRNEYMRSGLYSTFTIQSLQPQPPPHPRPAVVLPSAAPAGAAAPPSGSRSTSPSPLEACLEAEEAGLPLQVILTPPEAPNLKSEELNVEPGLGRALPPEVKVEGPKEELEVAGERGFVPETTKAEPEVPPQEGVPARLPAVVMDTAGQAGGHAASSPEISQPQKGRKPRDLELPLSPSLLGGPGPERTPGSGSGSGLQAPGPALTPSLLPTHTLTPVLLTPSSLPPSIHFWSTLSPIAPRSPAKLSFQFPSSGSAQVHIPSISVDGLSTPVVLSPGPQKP
Outline: as §1

GABPA = target: T3, GABPA (Homo sapiens, UniProt Q06546 1-454); settings: protein: recombinant; tags: N-terminal GST; dsDNA, one strand shown
T3 sequence: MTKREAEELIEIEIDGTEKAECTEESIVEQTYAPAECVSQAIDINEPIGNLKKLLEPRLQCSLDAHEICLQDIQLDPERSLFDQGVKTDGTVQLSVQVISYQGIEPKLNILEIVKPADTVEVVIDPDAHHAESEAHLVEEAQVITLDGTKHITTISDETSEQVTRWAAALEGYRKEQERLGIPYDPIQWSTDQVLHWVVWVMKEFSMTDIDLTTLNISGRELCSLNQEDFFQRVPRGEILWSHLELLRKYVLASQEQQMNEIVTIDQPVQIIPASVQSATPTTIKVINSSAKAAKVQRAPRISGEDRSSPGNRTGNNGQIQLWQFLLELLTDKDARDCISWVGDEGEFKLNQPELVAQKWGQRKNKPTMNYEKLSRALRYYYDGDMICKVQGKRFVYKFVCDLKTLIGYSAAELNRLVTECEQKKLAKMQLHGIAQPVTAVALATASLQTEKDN
Outline: as §1

ERG = target: T4, ERG (Homo sapiens, UniProt P11308 1-479); settings: protein: recombinant; tags: N-terminal GST; dsDNA, one strand shown
T4 sequence: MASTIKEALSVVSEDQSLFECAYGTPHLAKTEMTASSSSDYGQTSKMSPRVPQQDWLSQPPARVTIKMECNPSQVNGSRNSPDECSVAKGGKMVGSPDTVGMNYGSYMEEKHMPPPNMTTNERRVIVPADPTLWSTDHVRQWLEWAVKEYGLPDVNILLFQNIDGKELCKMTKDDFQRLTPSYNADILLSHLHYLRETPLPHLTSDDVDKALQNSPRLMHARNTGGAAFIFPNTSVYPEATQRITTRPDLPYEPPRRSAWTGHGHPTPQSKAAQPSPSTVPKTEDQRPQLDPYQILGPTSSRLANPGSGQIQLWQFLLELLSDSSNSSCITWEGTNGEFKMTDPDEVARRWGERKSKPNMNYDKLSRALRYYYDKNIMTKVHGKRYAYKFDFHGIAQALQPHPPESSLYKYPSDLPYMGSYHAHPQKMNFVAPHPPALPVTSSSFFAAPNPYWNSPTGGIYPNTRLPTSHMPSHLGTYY
Outline: as §1

ELF1 = ELF1 (Homo sapiens, UniProt P32519 1-619); settings: protein: recombinant; tags: N-terminal GST; dsDNA, one strand shown
Outline: as §1

EHF = target: T5, EHF (Homo sapiens, UniProt Q9NZC4 1-300); settings: protein: recombinant; tags: N-terminal GST; dsDNA, one strand shown
T5 sequence: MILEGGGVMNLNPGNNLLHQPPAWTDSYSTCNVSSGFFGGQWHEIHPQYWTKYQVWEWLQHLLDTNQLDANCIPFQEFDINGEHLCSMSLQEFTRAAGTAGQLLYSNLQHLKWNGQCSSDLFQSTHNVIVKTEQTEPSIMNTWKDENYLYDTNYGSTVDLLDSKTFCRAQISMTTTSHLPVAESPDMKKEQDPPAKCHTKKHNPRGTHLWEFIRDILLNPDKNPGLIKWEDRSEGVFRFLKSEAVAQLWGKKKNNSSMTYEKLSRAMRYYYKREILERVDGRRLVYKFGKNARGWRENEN
Outline: as §1

SPI1 = SPI1 (Homo sapiens, UniProt P17947 1-270); settings: protein: recombinant; tags: N-terminal GST; dsDNA, one strand shown
Outline: as §1

SPIB = SPIB (Homo sapiens, UniProt Q01892 1-262); settings: protein: recombinant; tags: N-terminal GST; dsDNA, one strand shown
Outline: as §1

ELK3 = target: T6, ELK3 (Homo sapiens, UniProt P41970 1-407); settings: protein: recombinant; tags: N-terminal GST; dsDNA, one strand shown
T6 sequence: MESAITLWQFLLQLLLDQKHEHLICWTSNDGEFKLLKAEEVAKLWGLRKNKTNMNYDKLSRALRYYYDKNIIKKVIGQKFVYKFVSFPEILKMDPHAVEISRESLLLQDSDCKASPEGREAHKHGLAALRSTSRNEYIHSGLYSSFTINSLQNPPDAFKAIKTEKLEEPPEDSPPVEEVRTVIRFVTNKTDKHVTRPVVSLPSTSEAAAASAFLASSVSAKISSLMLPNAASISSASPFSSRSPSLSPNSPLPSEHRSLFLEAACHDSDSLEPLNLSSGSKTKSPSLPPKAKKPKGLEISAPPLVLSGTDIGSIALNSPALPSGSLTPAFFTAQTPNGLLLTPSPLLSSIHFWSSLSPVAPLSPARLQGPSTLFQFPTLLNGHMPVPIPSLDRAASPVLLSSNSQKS
Outline: as §1

FEV = target: T7, FEV (Homo sapiens, UniProt Q99581 1-238); settings: protein: recombinant; tags: N-terminal GST; dsDNA, one strand shown
T7 sequence: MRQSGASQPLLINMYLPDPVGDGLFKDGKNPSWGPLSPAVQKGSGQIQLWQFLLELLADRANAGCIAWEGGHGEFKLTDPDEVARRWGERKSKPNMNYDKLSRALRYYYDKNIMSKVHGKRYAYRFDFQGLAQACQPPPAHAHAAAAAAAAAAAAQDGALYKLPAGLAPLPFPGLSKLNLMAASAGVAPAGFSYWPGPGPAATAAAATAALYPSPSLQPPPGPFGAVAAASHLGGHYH
Outline: as §1

ETV5 = ETV5 (Homo sapiens, UniProt P41161 1-510); settings: protein: recombinant; tags: N-terminal GST; dsDNA, one strand shown
Outline: as §1

HSF1 = HSF1 (Homo sapiens, UniProt Q00613 1-529); settings: protein: recombinant; tags: N-terminal GST; chain copies: 3; dsDNA, one strand shown
Outline: as §1

SPIC = target: T8, SPIC (Homo sapiens, UniProt Q8N5J4 1-248); settings: protein: recombinant; tags: N-terminal GST; dsDNA, one strand shown
T8 sequence: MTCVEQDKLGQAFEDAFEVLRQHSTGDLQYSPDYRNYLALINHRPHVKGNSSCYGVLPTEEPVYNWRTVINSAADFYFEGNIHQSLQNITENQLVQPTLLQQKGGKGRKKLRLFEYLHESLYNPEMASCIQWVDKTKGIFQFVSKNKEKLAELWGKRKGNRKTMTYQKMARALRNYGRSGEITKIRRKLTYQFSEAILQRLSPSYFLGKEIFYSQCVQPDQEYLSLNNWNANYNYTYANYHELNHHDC
Outline: as §1

ELF4 = ELF4 (Homo sapiens, UniProt Q99607 1-663); settings: protein: recombinant; tags: N-terminal GST; dsDNA, one strand shown
Outline: as §1

ELK4 = target: T9, ELK4 (Homo sapiens, UniProt P28324-2 1-405); settings: protein: recombinant; tags: N-terminal GST; dsDNA, one strand shown
T9 sequence: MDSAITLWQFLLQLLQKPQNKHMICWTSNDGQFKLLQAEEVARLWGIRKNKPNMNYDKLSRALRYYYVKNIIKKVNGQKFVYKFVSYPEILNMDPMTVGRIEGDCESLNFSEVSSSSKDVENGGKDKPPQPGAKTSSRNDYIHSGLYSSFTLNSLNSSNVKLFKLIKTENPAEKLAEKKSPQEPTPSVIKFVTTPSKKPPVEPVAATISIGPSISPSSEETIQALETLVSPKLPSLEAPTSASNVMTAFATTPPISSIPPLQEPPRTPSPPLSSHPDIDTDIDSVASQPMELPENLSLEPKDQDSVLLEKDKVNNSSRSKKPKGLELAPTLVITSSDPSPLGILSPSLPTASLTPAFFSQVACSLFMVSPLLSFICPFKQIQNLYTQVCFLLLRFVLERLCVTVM
Outline: as §1

ETV2 = target: T10, ETV2 (Homo sapiens, UniProt O00321 1-342); settings: protein: recombinant; tags: N-terminal GST; dsDNA, one strand shown
T10 sequence: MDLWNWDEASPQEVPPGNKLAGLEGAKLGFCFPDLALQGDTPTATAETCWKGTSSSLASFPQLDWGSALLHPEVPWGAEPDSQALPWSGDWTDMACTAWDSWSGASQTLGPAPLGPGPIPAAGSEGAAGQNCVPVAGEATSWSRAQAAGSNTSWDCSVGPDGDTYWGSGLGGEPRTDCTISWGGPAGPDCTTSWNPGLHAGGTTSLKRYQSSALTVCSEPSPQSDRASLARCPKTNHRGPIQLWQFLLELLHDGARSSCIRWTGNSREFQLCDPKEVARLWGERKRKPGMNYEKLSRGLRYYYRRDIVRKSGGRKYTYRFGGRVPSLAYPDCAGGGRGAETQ
Outline: as §1

ELF3 = target: T11, ELF3 (Homo sapiens, UniProt P78545 1-371); settings: protein: recombinant; tags: N-terminal GST; dsDNA, one strand shown
T11 sequence: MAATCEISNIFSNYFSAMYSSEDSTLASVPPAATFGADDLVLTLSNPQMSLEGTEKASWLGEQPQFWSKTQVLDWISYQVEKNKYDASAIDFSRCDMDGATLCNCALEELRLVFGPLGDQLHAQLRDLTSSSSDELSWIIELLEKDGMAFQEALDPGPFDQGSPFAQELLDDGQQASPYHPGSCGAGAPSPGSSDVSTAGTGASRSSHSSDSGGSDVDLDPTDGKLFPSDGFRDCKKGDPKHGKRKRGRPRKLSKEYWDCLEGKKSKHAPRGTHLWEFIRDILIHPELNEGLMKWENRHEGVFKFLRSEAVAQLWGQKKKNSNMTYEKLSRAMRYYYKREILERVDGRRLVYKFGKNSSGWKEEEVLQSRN
Outline: as §1

CRX = CRX (Homo sapiens, UniProt O43186 1-299); settings: protein: recombinant; tags: N-terminal GST; dsDNA, one strand shown
Outline: as §1

ETV1 = ETV1 (Homo sapiens, UniProt P50549 1-477); settings: protein: recombinant; tags: N-terminal GST; dsDNA, one strand shown
Outline: as §1

ETV5, sequence (P41161 whole entry): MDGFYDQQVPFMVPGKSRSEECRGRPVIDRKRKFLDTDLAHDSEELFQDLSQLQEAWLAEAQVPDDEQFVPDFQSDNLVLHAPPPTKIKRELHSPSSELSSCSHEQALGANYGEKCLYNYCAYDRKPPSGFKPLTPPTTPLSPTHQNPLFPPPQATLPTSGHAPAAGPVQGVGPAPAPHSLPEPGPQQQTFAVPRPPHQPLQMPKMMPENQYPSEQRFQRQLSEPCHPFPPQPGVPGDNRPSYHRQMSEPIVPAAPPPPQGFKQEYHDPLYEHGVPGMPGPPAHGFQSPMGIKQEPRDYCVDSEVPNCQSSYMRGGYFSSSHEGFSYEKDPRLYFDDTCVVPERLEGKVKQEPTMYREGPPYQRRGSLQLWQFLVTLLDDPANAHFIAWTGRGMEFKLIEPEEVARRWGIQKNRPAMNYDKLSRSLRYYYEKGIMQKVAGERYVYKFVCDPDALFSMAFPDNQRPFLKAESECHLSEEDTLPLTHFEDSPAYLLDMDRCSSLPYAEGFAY
CRX, sequence (O43186 whole entry): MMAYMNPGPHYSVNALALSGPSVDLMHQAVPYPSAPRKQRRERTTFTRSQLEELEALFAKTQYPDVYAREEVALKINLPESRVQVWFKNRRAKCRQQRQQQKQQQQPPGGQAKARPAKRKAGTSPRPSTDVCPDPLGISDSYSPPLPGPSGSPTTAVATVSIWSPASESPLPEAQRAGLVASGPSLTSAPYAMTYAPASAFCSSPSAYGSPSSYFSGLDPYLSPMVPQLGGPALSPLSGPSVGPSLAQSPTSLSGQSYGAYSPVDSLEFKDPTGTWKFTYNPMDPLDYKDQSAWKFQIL
ELF1, sequence (P32519 whole entry): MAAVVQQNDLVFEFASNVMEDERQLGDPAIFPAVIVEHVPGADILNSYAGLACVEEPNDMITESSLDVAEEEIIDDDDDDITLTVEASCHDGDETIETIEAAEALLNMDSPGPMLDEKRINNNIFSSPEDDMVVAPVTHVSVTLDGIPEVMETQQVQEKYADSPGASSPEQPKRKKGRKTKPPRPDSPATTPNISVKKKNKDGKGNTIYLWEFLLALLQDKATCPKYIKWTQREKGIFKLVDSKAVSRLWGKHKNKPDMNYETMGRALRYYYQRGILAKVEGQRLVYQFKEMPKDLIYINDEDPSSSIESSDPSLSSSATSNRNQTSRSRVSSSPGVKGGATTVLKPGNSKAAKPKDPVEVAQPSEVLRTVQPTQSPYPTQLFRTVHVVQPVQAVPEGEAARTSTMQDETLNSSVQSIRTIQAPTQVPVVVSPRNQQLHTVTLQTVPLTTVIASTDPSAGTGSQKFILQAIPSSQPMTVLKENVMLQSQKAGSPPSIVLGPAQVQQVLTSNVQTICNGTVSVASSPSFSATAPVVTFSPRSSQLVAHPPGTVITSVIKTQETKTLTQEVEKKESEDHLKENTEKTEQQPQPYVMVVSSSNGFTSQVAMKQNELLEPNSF
ETV1, sequence (P50549 whole entry): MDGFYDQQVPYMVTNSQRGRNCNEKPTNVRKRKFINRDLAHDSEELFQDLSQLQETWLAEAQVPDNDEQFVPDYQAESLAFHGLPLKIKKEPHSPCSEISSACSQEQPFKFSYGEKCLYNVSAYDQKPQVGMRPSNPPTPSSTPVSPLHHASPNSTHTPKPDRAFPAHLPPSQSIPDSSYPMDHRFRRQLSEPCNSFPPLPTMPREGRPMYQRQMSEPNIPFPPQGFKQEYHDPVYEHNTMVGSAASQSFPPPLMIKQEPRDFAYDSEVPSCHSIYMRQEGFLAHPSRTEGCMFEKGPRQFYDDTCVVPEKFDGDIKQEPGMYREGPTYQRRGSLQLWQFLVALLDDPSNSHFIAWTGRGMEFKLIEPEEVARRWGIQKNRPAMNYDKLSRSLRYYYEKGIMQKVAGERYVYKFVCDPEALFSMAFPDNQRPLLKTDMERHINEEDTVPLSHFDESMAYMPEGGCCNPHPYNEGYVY
SPIB, sequence (Q01892 whole entry): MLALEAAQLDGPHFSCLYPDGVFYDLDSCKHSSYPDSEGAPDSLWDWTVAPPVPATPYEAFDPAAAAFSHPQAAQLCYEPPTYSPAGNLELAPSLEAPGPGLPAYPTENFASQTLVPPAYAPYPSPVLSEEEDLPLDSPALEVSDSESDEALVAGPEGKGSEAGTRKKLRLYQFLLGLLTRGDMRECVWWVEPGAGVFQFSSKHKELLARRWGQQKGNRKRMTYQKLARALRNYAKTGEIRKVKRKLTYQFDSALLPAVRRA
ELF4, sequence (Q99607 whole entry): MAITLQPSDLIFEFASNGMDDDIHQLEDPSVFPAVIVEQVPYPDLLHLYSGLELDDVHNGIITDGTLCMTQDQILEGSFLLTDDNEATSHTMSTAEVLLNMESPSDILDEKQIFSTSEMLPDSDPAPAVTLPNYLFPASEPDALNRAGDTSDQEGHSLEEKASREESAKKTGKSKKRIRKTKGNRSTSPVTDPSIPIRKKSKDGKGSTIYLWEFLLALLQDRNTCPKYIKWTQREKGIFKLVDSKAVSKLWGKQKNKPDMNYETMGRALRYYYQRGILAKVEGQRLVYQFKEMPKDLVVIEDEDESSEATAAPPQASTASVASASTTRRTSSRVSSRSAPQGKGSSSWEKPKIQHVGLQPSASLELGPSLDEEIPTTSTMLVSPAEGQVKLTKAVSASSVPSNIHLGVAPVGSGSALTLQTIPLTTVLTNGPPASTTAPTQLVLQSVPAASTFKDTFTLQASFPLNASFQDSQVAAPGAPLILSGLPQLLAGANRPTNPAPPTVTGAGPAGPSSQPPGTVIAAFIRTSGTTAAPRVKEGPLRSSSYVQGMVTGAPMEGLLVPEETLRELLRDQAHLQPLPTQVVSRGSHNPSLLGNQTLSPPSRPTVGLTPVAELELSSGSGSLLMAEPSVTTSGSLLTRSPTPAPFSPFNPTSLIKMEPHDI
HSF1, sequence (Q00613 whole entry): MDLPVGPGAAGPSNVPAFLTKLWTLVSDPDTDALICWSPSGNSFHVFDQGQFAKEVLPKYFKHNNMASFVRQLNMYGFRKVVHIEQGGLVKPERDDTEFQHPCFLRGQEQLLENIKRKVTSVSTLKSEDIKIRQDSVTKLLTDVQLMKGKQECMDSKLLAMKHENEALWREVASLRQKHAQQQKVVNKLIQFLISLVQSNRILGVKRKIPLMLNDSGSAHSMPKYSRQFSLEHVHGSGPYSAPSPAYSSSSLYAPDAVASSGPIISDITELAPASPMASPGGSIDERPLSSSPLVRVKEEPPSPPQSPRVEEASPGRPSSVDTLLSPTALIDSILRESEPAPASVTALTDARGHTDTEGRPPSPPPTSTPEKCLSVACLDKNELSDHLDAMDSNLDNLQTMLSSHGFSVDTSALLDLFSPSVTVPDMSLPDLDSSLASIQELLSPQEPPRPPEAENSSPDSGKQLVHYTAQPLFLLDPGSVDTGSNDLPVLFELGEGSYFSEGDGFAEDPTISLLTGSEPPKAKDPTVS

Sequence: TTGGGG
- binding signal (FLI1): 1.4 fold enrichment (6-mer frequency, TF over GST control)
- binding signal (ELK1): 1.24 fold enrichment (6-mer frequency, TF over GST control)
- binding signal (GABPA): 1.33 fold enrichment (6-mer frequency, TF over GST control)
- binding signal (ERG): 1.21 fold enrichment (6-mer frequency, TF over GST control)
- binding signal (ELF1): 1.32 fold enrichment (6-mer frequency, TF over GST control)
- binding signal (EHF): 1.27 fold enrichment (6-mer frequency, TF over GST control)
- binding signal (SPI1): 1.26 fold enrichment (6-mer frequency, TF over GST control)
- binding signal (SPIB): 1.15 fold enrichment (6-mer frequency, TF over GST control)
- binding signal (ELK3): 1.31 fold enrichment (6-mer frequency, TF over GST control)
- binding signal (FEV): 1.17 fold enrichment (6-mer frequency, TF over GST control)
- binding signal (ETV5): 1.24 fold enrichment (6-mer frequency, TF over GST control)
- binding signal (HSF1): 1.11 fold enrichment (6-mer frequency, TF over GST control)
- binding signal (SPIC): 1.21 fold enrichment (6-mer frequency, TF over GST control)
- binding signal (ELF4): 1.24 fold enrichment (6-mer frequency, TF over GST control)
- binding signal (ELK4): 1.34 fold enrichment (6-mer frequency, TF over GST control)
- binding signal (ETV2): 1.17 fold enrichment (6-mer frequency, TF over GST control)
- binding signal (ELF3): 1.24 fold enrichment (6-mer frequency, TF over GST control)
- binding signal (CRX): 1.23 fold enrichment (6-mer frequency, TF over GST control)
- binding signal (ETV1): 1.38 fold enrichment (6-mer frequency, TF over GST control)
